# Test results from the supplement of paper PMC6555819.
# Assays:
# Test in all cases: PBM binding z-score (relative to random genomic background probes); higher = stronger binding; sequences stand for … in GC…GCGATTGACAGCGTAGAATGAAGG
# [1] = system: FXR:RXRa (NR concentration 270 nM, RXRa partner concentration 90 nM)
# In short: (§1)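 Random background probes are the reference for binding z-scores. These scores derive from regression-normalized fluorescence on custom Agilent 4×180K protein-binding microarrays incubated 1 h with ligand-free nuclear receptor dimers. Binding was detected with antibodies against each partner (one per run).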
# [2] = system: LXRa:RXRa (NR concentration 270 nM, RXRa partner concentration 90 nM)
# In short: as §1
# [3] = system: LXRa homodimer (NR concentration 270 nM)
# In short: as §1
# [4] = system: LXRb:RXRa (NR concentration 270 nM, RXRa partner concentration 90 nM)
# In short: as §1
# [5] = system: LXRb homodimer (NR concentration 270 nM)
# In short: as §1
# [6] = system: PPARa:RXRa (NR concentration 270 nM, RXRa partner concentration 90 nM)
# In short: as §1
# [7] = system: PPARg:RXRa (NR concentration 180 nM, RXRa partner concentration 90 nM)
# In short: as §1
# [8] = system: PPARg:RXRa 270nM:90nM, anti-RXR (NR concentration 270 nM, RXRa partner concentration 90 nM)
# In short: as §1
# [9] = system: PPARg:RXRa 30nM:10nM, anti-RXR (NR concentration 30 nM, RXRa partner concentration 10 nM)
# In short: as §1
# [10] = system: PPARg:RXRa 90nM:30nM, anti-RXR (NR concentration 90 nM, RXRa partner concentration 30 nM)
# In short: as §1
# [11] = system: PPARg:RXRa DBDmut IVT, anti-RXR (DBD mutation: RXRa K156A/R161A, NR concentration 270 nM, RXRa partner concentration 90 nM)
# In short: as §1
# [12] = system: PPARg:RXRa IVT, anti-PPARg (NR concentration 270 nM, RXRa partner concentration 90 nM)
# In short: as §1
# [13] = system: PPARg DBDmut:RXRa IVT, anti-PPARg (DBD mutation: PPARg1 K132A/R137A, NR concentration 270 nM, RXRa partner concentration 90 nM)
# In short: as §1
# [14] = system: PPARg DBDmut IVT, anti-PPARg (DBD mutation: PPARg1 K132A/R137A, NR concentration 270 nM)
# In short: as §1
# [15] = system: PPARg homodimer (NR concentration 180 nM)
# In short: as §1
# [16] = system: PXR:RXRa (NR concentration 270 nM, RXRa partner concentration 90 nM)
# In short: as §1
# [17] = system: PXR homodimer (NR concentration 270 nM)
# In short: as §1
# [18] = system: RARa:RXR (NR concentration 270 nM, RXRa partner concentration 90 nM)
# In short: as §1
# [19] = system: RARa homodimer (NR concentration 270 nM)
# In short: as §1
# [20] = system: RARb:RXRa (NR concentration 270 nM, RXRa partner concentration 90 nM)
# In short: as §1
Sequence,PBM binding z-score [1],PBM binding z-score [2],PBM binding z-score [3],PBM binding z-score [4],PBM binding z-score [5],PBM binding z-score [6],PBM binding z-score [7],PBM binding z-score [8],PBM binding z-score [9],PBM binding z-score [10],PBM binding z-score [11],PBM binding z-score [12],PBM binding z-score [13],PBM binding z-score [14],PBM binding z-score [15],PBM binding z-score [16],PBM binding z-score [17],PBM binding z-score [18],PBM binding z-score [19],PBM binding z-score [20]
TAGCCTAGCTCATTGGGCCAGTATAGTACGCATC,-0.7,-0.917,-0.393,-0.751,-0.9,-0.564,0.238,-0.576,-0.321,-0.323,0.043,-0.244,-0.824,-1.08,-1.36,-0.795,-0.368,-0.451,-1.17,-0.719
GCCAGCAGGCCATTTGGGTCACTCAATGACGGGC,0.0652,-0.0507,-0.664,-0.289,-1.29,1.02,0.451,0.16,-0.483,-0.357,0.295,1.48,-0.593,-1.66,-0.218,0.499,0.123,0.783,-1.21,1.49
TCATATAGGTAATACAGGTGAGAGTCGGCATCTA,0.19,0.512,0.274,0.54,0.184,1.63,1.39,2.16,3.62,2.77,3.93,3.29,1.38,1.56,0.749,0.46,0.623,0.533,1.42,0.457
TCTCGGAGGACACGAAGTTCAGAGCTTTCCAGAG,0.621,0.0816,-0.00666,0.0852,-0.97,0.472,-0.146,1.2,2.18,1.76,1.43,-0.00253,-0.707,-1.05,-0.195,1.39,2.87,0.555,-0.518,2.36
GATACAGGGTCAGCTAGAGGCCATAGTATGGAAA,4.67,3.04,-0.128,2.94,-0.352,4.53,4.05,3.34,0.897,2.51,0.981,2.33,0.47,-0.0794,2.26,3.96,0.241,4.62,0.222,4.15
TGAATGGGGTTATAAGATCAGGGAACGTTGCAAA,3.48,2.4,0.471,4,2,4.74,3.24,3.32,1.77,2.79,2.58,2.71,2.28,1.59,2.39,2.25,1.48,3.06,2.01,1.69
CGTACTAGGTCAAGGACAGTGAATCTCCGCACGC,3.26,2.36,0.318,1.61,0.134,3.93,6.37,5.52,2.99,4.86,7.55,7.47,2.25,1.3,2.34,1.19,0.03,2,1.16,4
